Results reported in the supplement of paper PMC4166925.
± gives the standard deviation of the averaged measurements. Over roughly 33,000 sequences, “E-score (dimensionless, -0.5 to 0.5)” has its median near -0.046; the highest 2% begin near 0.36. Only a selection was taken, and the highest values are over-represented in it overall.

Each sequence was assayed on T1, SpTbr T-box DNA-binding domain (GST fusion) (assay: PBM E-score of 8-mer (E-score (dimensionless, -0.5 to 0.5)); Tbr is Tbrain of the sea star Patiria miniata (Pm) or the sea urchin Strongylocentrotus purpuratus (Sp); higher = stronger binding preference). Settings: the construct has about 5 more residues each side.
T1 sequence: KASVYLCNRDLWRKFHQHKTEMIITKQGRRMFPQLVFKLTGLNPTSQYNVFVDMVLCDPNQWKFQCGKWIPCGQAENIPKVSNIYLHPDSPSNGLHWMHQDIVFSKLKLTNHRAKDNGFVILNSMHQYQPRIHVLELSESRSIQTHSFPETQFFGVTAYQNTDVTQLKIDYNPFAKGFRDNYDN
Description: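 Universal protein-binding microarray (Agilent AMADID 016060, 60-bp probes with a 35-bp variable region) incubated with 200 nM GST-fused Strongylocentrotus purpuratus Tbr T-box DNA-binding domain (residues 362-554) in PBS pH 7.5. Scored for every ungapped 8-mer (given with its reverse complement) as E-score (range -0.5 to 0.5; >0.45 counts as bound) and Z-score of median probe intensity. Two replicate arrays (datasets 1 and 2).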
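Also: protein at 200 nM in PBS on universal double-stranded arrays.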

Row | Sequence | PBM E-score of 8-mer
1 | ATACTTGG | -0.22 ± 0.046
2 | GCAGCGCC | 0.189 ± 0.062
3 | AAGTGAAG | 0.13 ± 0.049
4 | GGTTCGGA | -0.2634 ± 0.0013
5 | AAAAGGTT | -0.0952 ± 0.076
6 | CGATTTTA | -0.151 ± 0.033
7 | AAGTGCCC | -0.146 ± 0.044
8 | AGGTGATG | 0.3942 ± 0.0033
9 | GAAGGTGC | 0.41 ± 0.019
10 | CCACTTGC | 0.192 ± 0.049
11 | CTTAACCC | -0.000625 ± 0.011
12 | ACACGTCG | 0.372 ± 0.0071
13 | ACACTTCC | 0.417 ± 0.016
14 | CACCTTAG | 0.401 ± 0.04
15 | ACTAACAG | 0.1931 ± 0.00053
16 | AGTTGTGG | 0.164 ± 0.06
17 | ATTACTTA | -0.154 ± 0.05
18 | CCTTTAAC | 0.141 ± 0.02
19 | ATCACAAA | 0.106 ± 0.014
20 | AGTTCACA | 0.442 ± 0.013
21 | CCAGTCAC | 0.0388 ± 0.0065
22 | CAGACCTG | -0.0842 ± 0.0016
23 | GTCGAGCA | 0.0707 ± 0.028
24 | GTCACAGA | 0.0552 ± 0.0087
25 | CAGCAGAG | -0.0309 ± 0.05

Row | Sequence | PBM E-score of 8-mer
26 | CTCAAGGC | -0.137 ± 0.013
27 | AACTTCAC | 0.147 ± 0.036
28 | CACCTCAG | 0.376 ± 0.0075
29 | CGGTGCCA | 0.119 ± 0.02
30 | GGCAACAC | 0.3658 ± 0.00072
31 | AACGCCAT | 0.199 ± 0.029
32 | AACCACCC | -0.022 ± 0.044
33 | CCCATCGA | -0.2033 ± 0.0016
34 | GAAGCCTA | -0.182 ± 0.037
35 | CCCCCCCC | -0.0653 ± 0.059
36 | CTGTTAGA | 0.11 ± 0.12
37 | CGAAGCCG | 0.244 ± 0.045
38 | CTCCAAAC | -0.0591 ± 0.11
39 | CTGGTGAC | 0.162 ± 0.074
40 | CAGGCCTC | -0.159 ± 0.029
41 | GTGCCAAA | 0.403 ± 0.0099
42 | CCTGTGAA | 0.363 ± 0.011
43 | GCGGAGAA | 0.059 ± 0.053
44 | CCTTGGAG | -0.1541 ± 0.00054
45 | ACACCACC | 0.365 ± 0.0069
46 | GTTCGCCA | 0.158 ± 0.011
47 | ACACAGAA | -0.134 ± 0.016
48 | AGTCTCTC | -0.105 ± 0.029
49 | CTACTTGA | 0.0916 ± 0.062
50 | ATTTCACG | 0.293 ± 0.04

Row | Sequence | PBM E-score of 8-mer
51 | AACGCCTG | 0.292 ± 0.006
52 | CAGTGACG | 0.0986 ± 0.12
53 | ATCTCGGA | -0.276 ± 0.03
54 | ACTGCGAG | 0.17 ± 0.033
55 | CTAAGGAA | -0.158 ± 0.034
56 | GCATGTCC | -0.0875 ± 0.095
57 | GCGCGACA | 0.3438 ± 0.0009
58 | CGTCGACA | 0.251 ± 0.031
59 | ACGCACCA | 0.0513 ± 0.0069
60 | GGGCGCTA | 0.314 ± 0.014
61 | CGTAGGAA | -0.00351 ± 0.079
62 | TAGACAGA | -0.0941 ± 0.02
63 | AAGGATTA | -0.152 ± 0.047
64 | AAGTGTTC | 0.226 ± 0.11
65 | AAGAAGTA | -0.119 ± 0.082
66 | AGGGTGCC | 0.267 ± 0.013
67 | GATGACCC | 0.12 ± 0.0038
68 | GACCTTTA | -0.242 ± 0.0044
69 | GAGTATGA | -0.047 ± 0.066
70 | GCTTTGCA | 0.0233 ± 0.069
71 | TAGTGCGA | 0.4025 ± 0.0017
72 | AAGTGCTC | 0.118 ± 0.051
73 | GTAGCGCA | -0.148 ± 0.091
74 | CTCCTCTC | 0.0391 ± 0.091
75 | CCCGCACC | 0.311 ± 0.036

Row | Sequence | PBM E-score of 8-mer
76 | GCGTGAAA | 0.4597 ± 0.0039
77 | CAGCTGCC | -0.0128 ± 0.074
78 | CACATTCA | 0.21 ± 0.041
79 | CTCACCGC | 0.0406 ± 0.0049
80 | AAACATTC | -0.0068 ± 0.0056
81 | GCCAATCC | -0.0232 ± 0.048
82 | AACCTCCA | -0.135 ± 0.018
83 | AGTGACAT | 0.277 ± 0.056
84 | AGGTCTTA | -0.0667 ± 0.12
85 | CCGACACC | 0.438 ± 0.0068
86 | AGACGACT | -0.202 ± 0.093
87 | ACCGTCAT | 0.0989 ± 0.0085
88 | TCTCGAAA | -0.0659 ± 0.035
89 | AGTGTCAC | 0.43943 ± 0.00026
90 | GAGGTGAC | 0.429 ± 0.018
91 | CCGCTAAC | 0.16 ± 0.031
92 | GCGCACCA | 0.00307 ± 0.052
93 | GAGTTTGA | 0.00341 ± 0.029
94 | AGCGCGAG | 0.306 ± 0.017
95 | AGGCCTAT | -0.196 ± 0.034
96 | AGCTGTGA | 0.393 ± 0.0083
97 | AATCGCAT | 0.113 ± 0.0034
98 | ATGTGAAA | 0.263 ± 0.03
99 | ACACCTGA | 0.4627 ± 0.0023
100 | ACCGACAC | 0.373 ± 0.0082

Row | Sequence | PBM E-score of 8-mer
101 | AATTCACG | 0.345 ± 0.01
102 | GACTCTCA | 0.0161 ± 0.056
103 | TAGCGCGA | 0.3785 ± 0.0014
104 | CAGGTGTC | 0.4679 ± 0.0019
105 | TTGCCAAA | 0.0607 ± 0.12
106 | AGTTCTGA | -0.131 ± 0.043
107 | CCTCAAGA | -0.0881 ± 0.046
108 | ATGTGCGC | 0.211 ± 0.054
109 | AGGCGCGC | 0.185 ± 0.039
110 | AAGCGTGA | 0.415 ± 0.01
111 | AGGCCCGC | -0.15 ± 0.036
112 | TCTGAGAA | -0.238 ± 0.12
113 | GGTAACAC | 0.435 ± 0.0032
114 | CACACGGC | 0.151 ± 0.069
115 | ACAGAGGG | -0.118 ± 0.029
116 | GCCACACA | 0.335 ± 0.0096
117 | GACACTGA | 0.093 ± 0.019
118 | CCTACTAA | -0.0157 ± 0.06
119 | CCAGCTTC | -0.142 ± 0.058
120 | CAAAGGTC | -0.105 ± 0.028
121 | GTGGCCGA | 0.0547 ± 0.071
122 | ATGGTGTC | 0.392 ± 0.005
123 | ACGGTTAT | 0.0286 ± 0.041
124 | CTTCGCCC | -0.0235 ± 0.028
125 | ATAACTCC | -0.147 ± 0.029

Row | Sequence | PBM E-score of 8-mer
126 | ATTTGTGG | 0.075 ± 0.012
127 | TCTTCACA | 0.395 ± 0.015
128 | TGTGGTAA | 0.133 ± 0.02
129 | CACCTGGC | 0.389 ± 0.021
130 | CTCTCCAC | 0.0528 ± 0.073
131 | CACCCCTA | 0.212 ± 0.022
132 | ACACGTGC | 0.3851 ± 0.0015
133 | GTCTATAA | -0.0104 ± 0.0026
134 | GACTGTGC | -0.124 ± 0.033
135 | ATGCTAAC | 0.0372 ± 0.018
136 | AGTAGCGC | 0.224 ± 0.014
137 | AACAACAT | 0.187 ± 0.02
138 | ACCAACAC | 0.273 ± 0.0089
139 | TCTGACAA | -0.0245 ± 0.056
140 | CTACTGTC | 0.1 ± 0.024
141 | CACTTCAC | 0.39 ± 0.0097
142 | GAGAATAC | -0.0812 ± 0.016
143 | AGCCACAC | 0.311 ± 0.049
144 | AATCTCAT | -0.0127 ± 0.017
145 | CTCACCGA | 0.0544 ± 0.017
146 | TAGTGGGA | -0.0317 ± 0.03
147 | GATTTCAC | 0.332 ± 0.023
148 | GGTGCAAA | 0.3907 ± 0.0034
149 | TATGTTAA | 0.0661 ± 0.067
150 | AGTTGCGC | 0.13 ± 0.063

Row | Sequence | PBM E-score of 8-mer
151 | CATGTGTC | 0.3458 ± 0.0021
152 | GCAAACCC | -0.0464 ± 0.01
153 | AGATGACG | 0.125 ± 0.029
154 | AAAGTGTG | 0.441 ± 0.0064
155 | ATCACACA | 0.425 ± 0.017
156 | TGACCTCA | 0.0321 ± 0.076
157 | TCGCGAGA | 0.367 ± 0.01
158 | AACAGGTC | 0.107 ± 0.0057
159 | TCTTAACA | 0.214 ± 0.041
160 | AGAGTGGG | -0.128 ± 0.066
161 | GGAATGCC | -0.187 ± 0.06
162 | CCGCACCA | 0.186 ± 0.032
163 | CCCCTCGG | -0.255 ± 0.051
164 | ATCACGCG | 0.357 ± 0.012
165 | CCCATCAC | 0.189 ± 0.031
166 | GAACTTCA | -0.0825 ± 0.021
167 | GCTTGTCA | 0.12044 ± 2.8e-05
168 | AAACACCG | 0.155 ± 0.0066
169 | TCCACGGA | -0.0375 ± 0.11
170 | ACGATGGA | -0.0806 ± 0.066
171 | CGTTAGCA | 0.37 ± 0.0046
172 | CGGTTAAA | -0.129 ± 0.16
